Assay results from PubChem BioAssay (NCI).
About 79,000 compounds went through this panel and 15% of them were active in at least one assay; those are over-represented in the sample as a whole. Rule as the data show it: active = growth inhibition above about 70%; inactive = the rest.

Assays:
[1] = NCI Yeast Anticancer Drug Screen. Data for the rad50 strain (AID 155);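 also: 0% = growth of vehicle-only cultures of the same strain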; details: S. cerevisiae rad50 strain growth inhibition; at 50.0 µM; active compounds read high
In short: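 Growth of the mutant yeast was measured after compound exposure and referenced to vehicle-treated cultures.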

[2] = NCI Yeast Anticancer Drug Screen. Data for the mec2-1 strain (AID 157); details: S. cerevisiae mec2-1 strain, at 50.0 µM, active compounds read high
In short: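 Readout is yeast growth inhibition, normalised to vehicle-treated controls, in the mec2-1 strain exposed to compound.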

[3] = NCI Yeast Anticancer Drug Screen. Data for the sgs1 mgt1 strain (AID 161);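 also: 0% = growth of cultures given vehicle only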; details: S. cerevisiae sgs1 mgt1 strain, at 50.0 µM, active compounds read high
In short: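 Yeast cells carrying a defined DNA-repair defect were exposed to test compounds. Growth inhibition was measured relative to vehicle-treated controls.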

[4] = NCI Yeast Anticancer Drug Screen. Data for the cln2 rad14 strain (AID 165);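 also: 0% = growth equal to vehicle treated cultures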; details: S. cerevisiae cln2 rad14 strain, at 50.0 µM, active compounds read high
In short: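 Relative to vehicle controls, growth inhibition of compound-treated cln2 rad14 yeast was recorded.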

[5] = NCI Yeast Anticancer Drug Screen. Data for the bub3 strain (AID 167); details: S. cerevisiae bub3 mutant strain, at 50.0 µM, active compounds read high
In short: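 Whole-cell yeast assay. The mutant strain was incubated with compounds, and growth inhibition was determined by comparison with vehicle-treated cells.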

[6] = NCI Yeast Anticancer Drug Screen. Data for the mlh1 rad18 strain (AID 175); details: S. cerevisiae mlh1 rad18 strain growth inhibition; at 50.0 µM; active compounds read high
In short: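 Test agents were incubated with a yeast strain of defined genotype (DNA damage repair defect). Inhibition of growth was derived by comparison with vehicle-exposed cultures.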

Measured: growth inhibition

CC1COC(C(C)c2ccccc2)O1 (stereo unspecified)
inactive: [1] -0.05% | [2] -18.4% | [3] -10.8% | [4] -35.2% | [5] -29.9% | [6] 6.1%

CNc1nc(C(F)(F)F)nc2[nH]ncc12
inactive: [1] 5.15% | [2] 17.9% | [3] -7.65% | [4] -16.9% | [5] -20.6% | [6] -20.9%

CC=C=C(C)CN
inactive: [1] -6.4% | [2] -3.8% | [3] -9.6% | [4] -7.95% | [5] -6.25% | [6] -8.45%

O=[N+]([O-])c1ccc(N=NNc2ccc(N=Nc3ccccc3)cc2)cc1
inactive: [1] 12.1% | [2] -18.8% | [3] -1% | [4] 6.7% | [5] 0.1% | [6] 4.6%

CCOC(=O)C(=CNC(=S)Nc1ccccc1)C(=O)OCC
inactive: [1] -24.9% | [2] -22.9% | [3] -23.8% | [4] -17.1% | [5] -13.7% | [6] 2.2%

COc1ccc2[nH]c(=O)c(C(C)=O)c(O)c2c1
inactive: [1] 3% | [2] 6.95% | [3] 6.15% | [4] 1.6% | [5] 7.15% | [6] 7.85%

CCCN1CN(C(C(=O)N[C@@H]2C(=O)N3C(C(=O)O)=C(C)CSC23)c2ccc(O)cc2)CSC1=S (stereo partly specified)
inactive: [1] 11.8% | [2] 7.15% | [3] 10.2% | [4] -25.8% | [5] -23.6% | [6] 34.4%

CC(NC(=O)C(N)CCC(=O)O)C(=O)NCP(=O)(O)O (stereo unspecified)
inactive: [1] -13.1% | [2] -49% | [3] 0.35% | [4] 26.4% | [5] 4.25% | [6] 8%

CC(C)N1CCC(OC(=O)Nc2ccccc2)C1 (stereo unspecified)
inactive: [1] 3.85% | [2] 5.6% | [3] -7.75% | [4] -27.1% | [5] -14.5% | [6] 8.35%

CN(C)c1ccc(/C=C/c2nc3ccc(Cl)cc3[nH]2)cc1
inactive: [1] -5.55% | [2] 0.1% | [3] -1.9% | [4] 5.75% | [5] -8.2% | [6] -14.1%

O=C(CC(O)(C(F)(F)F)C(F)(F)F)c1ccc(Br)cc1
inactive: [1] 4.35% | [2] 19.6% | [3] 5.45% | [4] -8.25% | [5] 14.1% | [6] 49.4%

CCC(C)C(C)(CO)CO (stereo unspecified)
inactive: [1] 1.5% | [2] -20.9% | [3] -3.7% | [4] 20.4% | [5] -14.3% | [6] 25.6%

CCOC(=O)NC(=O)c1cn(CCSCCOC(=O)NCCCCCCNC(=O)OCCSCCn2cc(C(=O)NC(=O)OCC)c(=O)[nH]c2=O)c(=O)[nH]c1=O
inactive: [1] 28.7% | [2] 20.6% | [3] 11.9% | [4] 12.9% | [5] -51.2% | [6] 23.2%

Nc1ncnc2c1sc(=S)n2-c1ccccc1
inactive: [1] -5.3% | [2] 4.55% | [3] 13% | [4] -1% | [5] -12.7% | [6] -10.9%

COc1cc(C(=O)NC(=S)Nc2csc(-c3ccc(F)cc3)n2)cc(OC)c1OC
inactive: [1] 14.9% | [2] -12.8% | [3] 8.65% | [4] 16.9% | [5] -0.75% | [6] 11.7%

CCCNc1nc(N)[nH]c(=O)c1NC=O
inactive: [1] 2.45% | [2] -9.25% | [3] -6.7% | [4] -12.3% | [5] -15% | [6] -0.85%

NC(=S)NO
inactive: [1] -1.85% | [2] -3.8% | [3] 2.35% | [4] 22.6% | [5] 8% | [6] -19.9%

CC(CC(=O)O)C(C)(C#N)C(=O)O (stereo unspecified)
inactive: [1] 1.8% | [2] 1.4% | [3] 2.8% | [4] -41.5% | [5] 0.05% | [6] -4.95%

COC(=O)/C=C1\C(=O)c2ccccc2-c2ccccc21
inactive: [1] 35.8% | [2] 35.4% | [3] 13.9% | [4] 20.3% | [5] 25.4% | [6] 51.6%

Oc1ccc(OCc2ccccc2)cc1CN1CCOCC1
inactive: [1] 17.2% | [2] 7.85% | [3] 27.3% | [4] 7.15% | [5] 22.9% | [6] 34.5%

Nc1[nH]nc2nc3n(c(=O)c12)CCCCC3
inactive: [1] 7.1% | [2] 19.7% | [3] 5.6% | [4] 5.55% | [5] -5.75% | [6] -4.15%

O=c1c2ccccc2ncn1C1OC(CO)C(O)C1O (stereo unspecified)
inactive: [1] 17.6% | [2] -19.1% | [3] -13.9% | [4] 4.95% | [5] 6.95% | [6] -2.05%

O=C([O-])c1cc(I)cc(I)c1[OH2+].O=C([O-])c1cc(I)cc(I)c1[OH2+].[Mn+2]
inactive: [1] -1.55% | [2] -19.4% | [3] -6.2% | [4] -23.7% | [5] -46% | [6] 5.8%

O=[N+]([O-])c1cc2c3ccccc3c([N+](=O)[O-])cc2c2ccccc12
inactive: [1] -10.2% | [2] -14.8% | [3] -8.6% | [4] -15.2% | [5] -10.5% | [6] 10.7%

CCOC(=O)CCC(NC(=O)c1ccc(Nc2nc3cc(C(F)(F)F)ccc3nc2C(=O)OCC)cc1)C(=O)OCC (stereo unspecified)
inactive: [1] -20.1% | [2] 0.55% | [3] -14.3% | [4] -1.85% | [5] -10% | [6] 4.9%

CCOC(=O)C(Cc1ccc(Cl)cc1)(Cc1ccc(Cl)cc1)C(=O)OCC
inactive: [1] 0.75% | [2] -30.4% | [3] -18% | [4] 6.15% | [5] -15.8% | [6] -10.7%

Cc1nc(N(C)C)oc(=O)c1Cc1ccccc1
inactive: [1] -0.9% | [2] 18.6% | [3] 17.4% | [4] -8.8% | [5] 20.6% | [6] 6.2%

Cc1cccc(F)c1C
inactive: [1] 24.9% | [2] -14.5% | [3] 4.9% | [4] 6.1% | [5] 3.2% | [6] 7.25%

O=c1[nH]c(=S)[nH]c2[nH]ccc12
inactive: [1] 6.75% | [2] -13.9% | [3] -19.6% | [4] -1.1% | [5] -0.6% | [6] -4.4%

CC(=O)CCC(=O)c1ccoc1
inactive: [1] 9.05% | [2] -4.2% | [3] 4.4% | [4] -10.1% | [5] -9.55% | [6] 9.25%

CCCCCc1ccc(C)cc1OC(C)=O
inactive: [1] 14.1% | [2] -1.4% | [3] 8.85% | [4] -14.1% | [5] -2.75% | [6] 0.5%

CC(C)CC(C)C
inactive: [1] 17.9% | [2] -2.6% | [3] 20.7% | [4] 5.75% | [5] 13.4% | [6] 25.1%

O=C(Nc1ccc(C(F)(F)F)cc1[N+](=O)[O-])C(=O)C1NC(=S)NC1=O (stereo unspecified)
inactive: [1] 30.6% | [2] 12.1% | [3] 24.9% | [4] 25.4% | [5] 7.35% | [6] 27.6%

NC(=O)CCCC(=O)c1cccc([N+](=O)[O-])c1
inactive: [1] -14.2% | [2] 2.2% | [3] -16.9% | [4] -42.9% | [5] -1.25% | [6] -25.4%

CCC(=O)Oc1ccc([N+](=O)[O-])cc1[N+](=O)[O-]
inactive: [1] 38.6% | [2] 30.6% | [3] 49.3% | [4] 26.6% | [5] -0.5% | [6] 21.6%

CCC(C)c1cc(CN(C)C)cc(C(C)CC)c1O (stereo unspecified)
inactive: [1] 13.1% | [2] 1.1% | [3] 16.4% | [4] 13.8% | [5] 3.2% | [6] 9.05%

N=c1ncn(C/C=C/c2ccccc2)c2nc[nH]c12
inactive: [1] -12.7% | [2] -28.4% | [3] -8.55% | [4] -11.4% | [5] -63.3% | [6] 5%

Nc1ccn([C@@H](C=O)C[C@@H](C=O)CO)c(=O)n1
inactive: [1] -3.45% | [2] -0.85% | [3] 14.8% | [4] 19.3% | [5] 11.2% | [6] -45.6%

O=C(O)[C@@H]1OCCOCCO[C@@H](C(=O)O)[C@H](C(=O)O)OCCOCCO[C@H]1C(=O)O
inactive: [1] 14.7% | [2] 0.05% | [3] -8.05% | [4] 14.4% | [5] 2.25% | [6] -6.4%

Nc1ccc(C(=O)O)cc1O
inactive: [1] 13.7% | [2] 14.2% | [3] 13.9% | [4] 20.4% | [5] 9.65% | [6] -7%

O=C(/C=C/c1ccco1)N1CCN(Cc2ccccc2)CC1
inactive: [1] 3.7% | [2] 8.15% | [3] 23% | [4] 32.2% | [5] 53% | [6] 14.4%
